The text below walks through data of PubChem BioAssay.

Calls of active or inactive are those of the source.

The first assay has as its system XIP peptide (Xip251-270) binding. In words: XIP fragment 251-270 binding compounds – biochemical, small-molecule microarray, fluorescence 635/667 nm, 0.1 µg/mL protein, primary screen (AID 1182). The note with it: fluorescent protein binding, 635 nm, higher = more signal, called active from +8 up or from −8 down.
On to `CCCNC(=O)OC[C@H]1O[C@H](CCON=C(C)CCN2CCCc3nc(C)c(C)cc32)C=C[C@@H]1Oc1ccc(OC)cc1`, for which the composite z-score was -0.0364 (inactive). Take `CCOC(=O)[C@H](Cc1ccccc1)NC(=O)CCC1CC(OC(=O)NCc2ccc3c(c2)OCO3)CC2(CCCC(COC(=O)NCCc3ccccc3OC)O2)O1` (some centres undefined): the composite z-score is 0.581 (inactive). Still for that read-out and setting: then `COC(=O)CC=C[C@@H](C)[C@H](OCc1cccc(-c2ccccc2)c1)C1CCCCC1`, with 0.704 (inactive). With `COC(=O)[C@@H]1CC[C@@H](C)[C@H](c2ccc(Br)cc2)N1`, the composite z-score was -0.0456 (inactive). Same read-out and setting: for `CCN1C(=O)[C@H]2[C@H]3[C@H](O)[C@H](O)CC(=NNC(=O)OCc4ccc(OC)cc4)[C@@H]3CC[C@H]2C1=O` the value was 0.0729 (inactive); for `CO[C@H]1COC(=O)CC=C[C@H](C)[C@@H](OC)COC(=O)[C@H](C)COC(=O)CC=C[C@@H]1C`, 0.163 (inactive). On to `CO[C@H]1COC(=O)[C@@H]2CCCN2C(=O)CC=C[C@@H](C)[C@H](OC)COC(=O)[C@@H](OCc2ccccc2)C=C[C@@H]1C`, for which the composite z-score was 0.0932 (inactive). As for `COc1ccc(O[C@H]2C=C[C@@H](c3ccccc3)O[C@@H]2CON=C2[C@H]3CCn4c(=O)n(-c5ccccc5)c(=O)n4[C@H]3[C@H](O)[C@@H]3O[C@H]23)cc1`, the composite z-score is -0.454 (inactive).

For the next assay, the system named is XIP peptide (Xip251-270). In words: compounds binding XIP fragment 251-270 – biochemical, small-molecule microarray, fluorescence 635/667 nm, 0.5 µg/mL protein, primary screen (AID 1183). The note with it: fluorescence 635 nm, higher = more signal.
On to `CC(C)CCN1CCc2nc(COc3ccccc3)c3c(c2C1)CO[C@@H](C)C3`, for which the composite z-score was 0.143. On the same count and under the same terms, then `CO[C@H]1COC(=O)[C@H](C)NC(=O)CC=C[C@@H](C)[C@H](OC)COC(=O)[C@@H](OCc2ccccc2)C=C[C@@H]1C`, with -0.54; and `O=C1CCCC=C1C(CCc1ccccc1)OC(=O)c1ccc(Br)cc1` (centres undefined), with -0.198. The same measure, in the same setting: for `CC(CCN1CCc2nc(-c3ccccc3)c(-c3ccccc3)cc2C1)=NOC[C@@H](O)[C@H]1O[C@@H]2OC(C)(C)O[C@@H]2[C@H]1O` the value was 0.528. Still for that read-out and setting: then `O=C1[C@H]2[C@H]3[C@H](O)[C@H](O)CC(=NOCc4ccccc4)[C@@H]3CC[C@H]2C(=O)N1Cc1ccc2c(c1)OCO2`, with 0.2; and `COc1cccc([C@H]2Oc3ccc(OC)cc3C(=NO[C@@H](C)c3cn([C@H](CO)Cc4ccccc4)nn3)[C@@H]2O)c1`, with 0.502; and `COC(=O)[C@H](C)NC(=O)CCC1CC(OC(=O)NCc2ccc3c(c2)OCO3)CC2(CCCC(COC(=O)NCC3CCCCC3)O2)O1` (some centres undefined), with 0.555. As to `CC(C)(C)N1C(=O)[C@H]2[C@H]3[C@H](O)[C@H](O)CC(=NOCc4ccccc4)[C@H]3CC[C@H]2C1=O`, the composite z-score is -0.112. The same measure, in the same setting: then `CC(CCN1CCCCc2nc(C)c(C)cc21)=NOC[C@@H](C)[C@H](OCc1ccccc1)C(C)C`, with -0.3; and `Cc1cc2c(nc1C)CCCCN2CC(C)ON=C[C@@H](C)[C@H](OCc1ccccc1)C(C)C` (some centres undefined), with -0.0948. On the same count and under the same terms, for `CCc1cc2c(nc1CC)CCN(CCC(C)=NO[C@H](C)c1cn([C@@H]3COC[C@H]3O)nn1)C2` the value was -0.0063; for `C#CCCCON=C1C[C@@H](O)[C@@H](O)[C@@H]2[C@@H]3C(=O)N(c4ccc(F)cc4F)C(=O)[C@@H]3CC[C@@H]12`, 0.0996. The same measure, in the same setting: for `C[C@@H]1C=CCC(=O)OC[C@H]2O[C@@H](C=C[C@@H]2O)[C@H](C)C=CCC(=O)OC1` the value was 0.538.

`CC(CCN1CCCc2nc(C)c(C)cc21)=NOC(C)CN1CCCCc2nc(C)c(C)cc21` (centres undefined): the composite z-score turned out to be 0.725. Take `CC(CCN1CCCCc2nc(C)c(C)cc21)=NO[C@@H](C)c1cn([C@H](CO)Cc2ccccc2)nn1`: the composite z-score was 0.521.

Consider `CC(C)=CCCC(C)=CCON=C1C[C@@H](O)[C@@H](O)[C@@H]2[C@@H]3C(=O)N(C(C)(C)C)C(=O)[C@@H]3CC[C@H]12`, for which the composite z-score came out at 0.427. On the same count and under the same terms, then `CCN1C(=O)[C@@H]2[C@H]3C(=CC[C@@H]2C1=O)C1(OCCCO1)[C@H]1O[C@H]1[C@H]3O`, with 0.689. Turning to `O=C1C[C@@H](O)[C@@H](O)[C@@H]2[C@@H]3C(=O)N(C[C@@H]4CCCO4)C(=O)[C@@H]3CC[C@@H]12`, the composite z-score was 0.592. Same read-out and setting: then `CCOC(=O)NN=C1C[C@@H](O)[C@@H](O)[C@@H]2[C@@H]3C(=O)N([C@@H](C)c4ccccc4)C(=O)[C@@H]3CC[C@H]12`, with -0.0286. Same read-out and setting: for `CCCNC(=O)OC[C@H]1O[C@H](c2ccccc2)C=C[C@@H]1Oc1ccc(OC)cc1` the value was 0.631. On the same count and under the same terms, for `C[C@H]1CC[C@H]2C(=O)O[C@H](COc3ccc(C(C)(C)C)cc3)CN2[C@@H]1c1ccc(Br)cc1` the value was 0.567. On to `CCOC(=O)[C@H](Cc1ccccc1)NC(=O)CCC1CC(OC(=O)NCc2cccc3ccccc23)CC2(CCCC(COC(=O)NCCC(C)C)O2)O1` (some centres undefined), for which the composite z-score is 0.027. The same measure, in the same setting: then `COC(=O)[C@@H]1CC[C@H](C)[C@@H](c2ccc(C)cc2)N1C(=O)c1ccc(C=NOC[C@@H](C)[C@H](OCc2ccccc2)C(C)C)cc1`, with 0.489; and `C=CC[C@@H]1C=C[C@H](ON=C(C)CCC(=O)OC[C@H]2O[C@H](C#Cc3ccccc3)C=C[C@@H]2Oc2ccc(C)cc2)[C@@H](CO)O1`, with 0.437. Regarding `CCOC(=O)[C@H](CC(C)C)NC(=O)CCC1CC(OC(=O)NCc2cccc3ccccc23)CC2(CCCC(COC(=O)NCc3ccncc3)O2)O1` (some centres undefined), the composite z-score was found to be 0.53. Same read-out and setting: for `COc1ccc(O[C@H]2C=C[C@@H](c3ccccc3)O[C@@H]2COC(=O)CCC(C)=NOC(C)CN2CCCc3nc(C)c(C)cc32)cc1` (some centres undefined) the value was 0.552; for `COC(=O)CC=C[C@@H](C)[C@@H]1C=C[C@H](O)[C@@H](CO)O1`, -0.518.

`COC(=O)C1=C(C)N(Cc2ccccc2)[C@]23O[C@](C(=O)OC)(C(=O)N2[C@@H]1c1ccccc1)C(C(=O)OC)=C3C(=O)OC`: the composite z-score came to 0.435. The same measure, in the same setting: for `CCCNC(=O)OC[C@H]1O[C@H](CCON=C(C)CCN2CCCc3nc(C)c(C)cc32)C=C[C@@H]1Oc1ccc(OC)cc1` the value was 0.527; for `CCOC(=O)[C@H](Cc1ccccc1)NC(=O)CCC1CC(OC(=O)NCc2ccc3c(c2)OCO3)CC2(CCCC(COC(=O)NCCc3ccccc3OC)O2)O1` (some centres undefined), 0.798. Still for that read-out and setting: then `COC(=O)CC=C[C@@H](C)[C@H](OCc1cccc(-c2ccccc2)c1)C1CCCCC1`, with 0.881.

With `COC(=O)[C@@H]1CC[C@@H](C)[C@H](c2ccc(Br)cc2)N1`, the composite z-score was 0.0425. The same measure, in the same setting: for `CCN1C(=O)[C@H]2[C@H]3[C@H](O)[C@H](O)CC(=NNC(=O)OCc4ccc(OC)cc4)[C@@H]3CC[C@H]2C1=O` the value was -0.225; for `CO[C@H]1COC(=O)CC=C[C@H](C)[C@@H](OC)COC(=O)[C@H](C)COC(=O)CC=C[C@@H]1C`, -0.337.

For the compound `CO[C@H]1COC(=O)[C@@H]2CCCN2C(=O)CC=C[C@@H](C)[C@H](OC)COC(=O)[C@@H](OCc2ccccc2)C=C[C@@H]1C`, the composite z-score was 0.789. Same read-out and setting: for `COc1ccc(O[C@H]2C=C[C@@H](c3ccccc3)O[C@@H]2CON=C2[C@H]3CCn4c(=O)n(-c5ccccc5)c(=O)n4[C@H]3[C@H](O)[C@@H]3O[C@H]23)cc1` the value was 0.742.
